Several values for one entry are separate records, joined by “and”; a condition that tells them apart may be missing. Identical values can stand only once. Records with an inconclusive call do not appear. A call without a number means that no potency is given here. The source holds several records for some structures; these can differ, active in one and inactive in another. Activity calls are given as the source filed them. Unless noted, calls follow the shape of the dose curve; as a rule, active = well fitted curve in the direction sought with a large enough effect in the repeat runs; inconclusive = weak or mixed curves; inactive = no such curve, though single readings can be large; an effect the other way counts as inactive or inconclusive.
How the values were obtained:
[1] = qHTS assay to identify small molecule antagonists of the peroxisome proliferator-activated receptor delta (PPARd) signaling pathway - cell viability counter screen (AID 743213); also: nearly all actives have a fitted effect of over 50% in size; also: potency is read from the fitted curve at half-maximal effect
Procedure, shortened: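 In this counter screen, HEK293H cells carrying a UAS-beta-lactamase reporter are co-treated with test compounds and 300 nM L165041 (final) for 17 h at 37 C; cell viability is quantified by CellTiter-Glo luminescence.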

[2] = qHTS assay to identify small molecule agonists of the farnesoid-X-receptor (FXR) signaling pathway - cell viability counter screen (AID 743218); also: nearly all actives have a fitted effect of over 45% in size
Procedure, shortened: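 Cells were seeded, left 5 h at 37 C and 5% CO2, then dosed with compound in DMSO for 16 h. After the beta-lactamase FRET read, CellTiter-Glo was added and luminescence measured 30 min later.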

[3] = qHTS assay to identify small molecule antagonists of the farnesoid-X-receptor (FXR) signaling pathway - cell viability counter screen (AID 743221; active = well fitted cell-killing curve with a large enough effect in the repeat runs, not every such curve was filed as active; also: nearly all actives have a fitted effect of over 50% in size)
Procedure, shortened: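 Here viability was scored by luminescence after CellTiter-Glo addition to wells already read for beta-lactamase. Prior treatment: compound plus CDCA (50 uM final), 16 h, 37 C, HEK 293T FXR-bla cells.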

[4] = qHTS assay to identify small molecule agonists of the vitamin D receptor (VDR) signaling pathway - cell viability counter screen (AID 743224); also: nearly all actives have a fitted effect of over 50% in size; also: potency is read from the fitted curve at half-maximal effect
Procedure, shortened: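 Cells: VDR-bla, 2,000/well, settled 4 h. Treatment: compounds in DMSO, 16 h, 37C/5% CO2. Readout: CellTiter-Glo luminescence after 30 min RT.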

[5] = qHTS assay to identify small molecule antagonists of the vitamin D receptor (VDR) signaling pathway - cell viability counter screen (AID 743225); also: nearly all actives have a fitted effect of over 50% in size; also: potency is read from the fitted curve at half-maximal effect
Procedure, shortened: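 Compounds were pinned onto VDR-bla HEK 293T cells together with 1-alpha,25-dihydroxyvitamin D3 at 3 nM final. After 16 h at 37C and 5% CO2 plus the reporter readout, cell viability was measured by CellTiter-Glo luminescence (30 min, room temperature).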

[6] = qHTS assay to identify small molecule agonists of the NFkB signaling pathway - cell viability counter screen (AID 1159515; calls by dose curve; also: series mostly up to about 61 µM; nearly all actives have a fitted effect of over 55% in size)
Procedure, shortened: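 Cells are seeded (2,000 NFkB-bla ME-180 per well), rested overnight, and dosed with DMSO-dissolved compounds for 5 hr at 37 C. Viability is then read by CellTiter-Glo luminescence after 30 min at room temperature.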

[7] = qHTS assay to identify small molecule agonists of the endoplasmic reticulum stress response signaling pathway (AID 1159516; active = well fitted activation curve with a large enough effect in the signal ratio in the repeat runs, not every such curve was filed as active; the % refers to the signal ratio)
Procedure, shortened: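 Cells are seeded at 1,500 per well and incubated overnight. Compounds in DMSO are added for 5 hr at 37 C, then beta-lactamase FRET substrate for 2 hr at room temperature, and fluorescence at 460 and 530 nm is measured.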

[8] = qHTS assay to identify small molecule agonists of the endoplasmic reticulum stress response signaling pathway - cell viability counter screen (AID 1159517; calls by dose curve)
Procedure, shortened: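 Cpd-treated ESRE-bla HeLa (5 hr, 37 C) → LiveBLAzer 2 hr RT → CellTiter-Glo 30 min RT → luminescence.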

[9] = qHTS assay to identify small molecule antagonists of the retinoid-related orphan receptor gamma (ROR-gamma) signaling pathway - cell viability counter screen (AID 1159520); also: nearly all actives have a fitted effect of over 50% in size; also: potency is read from the fitted curve at half-maximal effect
Procedure, shortened: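 Tet-on ROR gamma CHO cells (1,000/well) were plated 4 hr, given compounds in DMSO for 2 hr at 37 C, then induced with 1 uM final doxycycline for 16 hr. Viability was read as ATP by CellTiter-Glo luminescence after 30 min.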

[10] = qHTS assay to identify small molecule agonists of the AP-1 signaling pathway - cell viability counter screen (AID 1159525; calls by dose curve; also: nearly all actives have a fitted effect of over 55% in size; also: potency is read from the fitted curve at half-maximal effect)
Procedure, shortened: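 Each titration point was normalised to DMSO and tetra n-octyl ammonium bromide controls. The read was Cell Titer Glo luminescence after 30 min at RT, following 5 h compound exposure of ME-180 AP-1-bla cells at 37 °C.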

[11] = qHTS assay to identify small molecule agonists of the AP-1 signaling pathway (AID 1159526; calls by dose curve; also: potency is read from the fitted curve at half-maximal effect)
[12] = target: Retinoic acid receptor RXR-alpha (Homo sapiens) (UniProt P19793); assay: qHTS assay to identify small molecule agonists of the RXR signaling pathway (AID 1159527; calls by dose curve; also: nearly all actives have a fitted effect of over 35% in size)
Procedure, shortened: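 Using 9-cis retinoic acid as the reference agonist, chemicals were tested in HEK 293T cells […] for 16 hr; substrate loading lasted 2 hr at room temperature.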

[13] = qHTS assay to identify small molecule agonists of the RXR signaling pathway - cell viability counter screen (AID 1159529); also: nearly all actives have a fitted effect of over 50% in size; also: potency is read from the fitted curve at half-maximal effect
Procedure, shortened: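 Compounds dissolved in DMSO were pinned onto HEK 293T cells carrying a beta-lactamase reporter under RXR-alpha control and incubated 16 hr. Cytotoxicity was then quantified by CellTiter-Glo luminescence.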

[14] = qHTS assay to identify small molecule antagonists of the retinoid acid receptor (RAR) signaling pathway - cell viability counter screen (AID 1159551); also: nearly all actives have a fitted effect of over 35% in size
Procedure, shortened: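 Cells (C3RL4) are plated, incubated overnight, dosed with compound in DMSO, then given retinol at 1 uM final. After 6 h at 37 C, CellTiter-Glo is added and luminescence read following 30 min at room temperature.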

[15] = target: Vitamin D3 receptor (Homo sapiens) (UniProt P11473); assay: qHTS assay to identify small molecule agonists of the vitamin D receptor (VDR) signaling pathway (AID 743222; calls by dose curve)
Procedure, shortened: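 Cells carrying a VDR-driven beta-lactamase reporter are seeded at 2,000 per well and rested 4 h. Compounds in DMSO are added for 16 h at 37C, and FRET substrate fluorescence is measured after 2 h at room temperature.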

[16] = target: Vitamin D3 receptor (Homo sapiens) (UniProt P11473); assay: qHTS assay to identify small molecule antagonists of the vitamin D receptor (VDR) signaling pathway (AID 743223; active = well fitted inhibition curve with a large enough effect in the signal ratio in the repeat runs, not every such curve was filed as active; the % refers to the signal ratio)
Procedure, shortened: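 Inhibition of agonist-driven VDR signalling is scored in VDR-bla cells: 3 nM final 1alpha,25-dihydroxyvitamin D3 plus compound, 16 h at 37C, then beta-lactamase detection by FRET substrate fluorescence after 2 h.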

[17] = target: Nuclear receptor ROR-gamma (Homo sapiens) (UniProt P51449); assay: qHTS assay to identify small molecule antagonists of the retinoid-related orphan receptor gamma (ROR-gamma) signaling pathway (AID 1159521)
Procedure, shortened: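 Test compounds were applied to Tet-on RORγ CHO cells 2 h ahead of doxycycline hyclate (1 uM final). Luciferase reporter activity was quantified by luminescence after 16 h at 37 C and 5% CO2.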

Chain of Retinoic acid receptor RXR-alpha (Homo sapiens) (P19793 whole entry, looked up): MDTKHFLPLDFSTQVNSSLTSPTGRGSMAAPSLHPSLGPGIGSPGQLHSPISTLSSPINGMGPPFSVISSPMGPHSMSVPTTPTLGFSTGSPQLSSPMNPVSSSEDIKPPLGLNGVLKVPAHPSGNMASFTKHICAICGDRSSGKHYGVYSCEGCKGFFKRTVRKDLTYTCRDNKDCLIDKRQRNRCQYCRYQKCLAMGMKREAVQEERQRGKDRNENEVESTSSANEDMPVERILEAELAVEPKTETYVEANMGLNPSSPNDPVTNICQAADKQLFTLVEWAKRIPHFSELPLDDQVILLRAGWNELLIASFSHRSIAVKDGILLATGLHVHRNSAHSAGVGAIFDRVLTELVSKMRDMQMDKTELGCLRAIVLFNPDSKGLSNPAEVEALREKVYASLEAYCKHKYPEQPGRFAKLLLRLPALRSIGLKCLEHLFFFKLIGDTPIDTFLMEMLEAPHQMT
Chain of Vitamin D3 receptor (Homo sapiens) (P11473 whole entry, looked up): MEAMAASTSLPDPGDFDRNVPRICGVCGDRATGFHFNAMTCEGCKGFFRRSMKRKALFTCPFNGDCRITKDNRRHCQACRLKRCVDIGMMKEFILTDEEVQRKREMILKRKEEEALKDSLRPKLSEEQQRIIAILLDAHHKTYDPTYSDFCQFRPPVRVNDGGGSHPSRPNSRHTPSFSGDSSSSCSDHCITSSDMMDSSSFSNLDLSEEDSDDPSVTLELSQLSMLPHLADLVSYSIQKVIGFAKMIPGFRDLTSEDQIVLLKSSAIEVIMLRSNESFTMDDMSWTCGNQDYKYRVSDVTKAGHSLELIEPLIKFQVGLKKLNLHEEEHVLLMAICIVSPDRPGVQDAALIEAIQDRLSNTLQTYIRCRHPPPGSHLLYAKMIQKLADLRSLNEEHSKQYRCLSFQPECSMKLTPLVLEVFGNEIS

Structure (SMILES) | Potency [1] | Potency [2] | Potency [3] | Potency [4] | Potency [5] | Potency [6] | outcome [7] | Potency [8] | Potency [9] | Potency [10] | Potency [11] | Potency [12] | Potency [13] | Potency [14] | outcome [15] | Potency [16] | Potency [17]
CCCCn1cc[n+](C)c1 | inactive | inactive | inactive | inactive | inactive | inactive | inactive | inactive | inactive | inactive | inactive | inactive | inactive | inactive |  |  | 
C=CCOC(Cn1ccnc1)c1ccc(Cl)cc1Cl (stereo not drawn) | inactive | inactive | inactive | 54.9 µM (active) and inactive | inactive | inactive |  | inactive | inactive | inactive |  | inactive | inactive | inactive | inactive | inactive | 21.8 µM (active) and 29.8 µM (active)
CCCC[n+]1ccc(C)cc1 | inactive and 43.4 µM (active) | inactive | inactive | inactive and 43.4 µM (active) | inactive and 48.7 µM (active) | inactive | inactive | inactive | inactive and 60.8 µM (active) | inactive and 48.7 µM (active) | 13.8 µM (active) and inactive | inactive | inactive and 34.5 µM (active) | inactive |  |  | 

Reference: PubChem BioAssay (Tox21)
